These results are taken from article PMC7862700, “An all-to-all approach to the identification of sequence-specific readers for epigenetic DNA modifications on cytosine”.

Assay in all cases: DAPPL (digital affinity profiling via proximity ligation, sequencing); 10 mM Tris-HCl pH 7.5, 50 mM NaCl, 1 mM DTT, 4% glycerol, room temperature, 30 min; GST-TFs on glutathione beads, 16-mer random dsDNA library, 0.1% formaldehyde crosslink after washing; high values mean tight binding
Details in all cases: protein: recombinant; tags: N-terminal GST; dsDNA, one strand shown

Assay [1] addresses T1, FLI1 (Homo sapiens, UniProt Q01543 1-452).
T1 sequence: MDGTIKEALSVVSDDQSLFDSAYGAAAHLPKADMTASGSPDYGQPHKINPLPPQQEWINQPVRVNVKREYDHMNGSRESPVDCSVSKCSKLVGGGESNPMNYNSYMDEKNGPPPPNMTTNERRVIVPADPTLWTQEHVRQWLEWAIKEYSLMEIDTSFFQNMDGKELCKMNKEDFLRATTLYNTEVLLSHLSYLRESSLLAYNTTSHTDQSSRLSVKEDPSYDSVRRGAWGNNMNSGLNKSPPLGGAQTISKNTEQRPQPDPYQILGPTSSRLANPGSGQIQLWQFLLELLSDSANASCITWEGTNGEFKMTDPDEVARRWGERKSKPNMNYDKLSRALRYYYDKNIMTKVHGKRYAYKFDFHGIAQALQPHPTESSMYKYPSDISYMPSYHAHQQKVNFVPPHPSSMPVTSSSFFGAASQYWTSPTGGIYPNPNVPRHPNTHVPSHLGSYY
The procedure, abridged:
(§1)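 Beads coated with glutathione captured GST-fused human transcription factors that had been expressed in yeast, and the factors were then given DNA barcodes and pooled with a tag-only sample. The pools were incubated with 200 nmole of a random double-stranded 16-mer DNA library in Tris/NaCl/DTT/glycerol buffer for 30 min at room temperature, washed, crosslinked with 0.1% formaldehyde and proximity-ligated with BsaI/T4 ligase at 37 °C for 1 h. PCR amplification and Illumina NextSeq500 sequencing came last. Binding signal is each hexamer's read frequency for a factor divided by its frequency for the tag-only sample.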

Assay [2] addresses T2, GABPA (Homo sapiens, UniProt Q06546 1-454).
T2 sequence: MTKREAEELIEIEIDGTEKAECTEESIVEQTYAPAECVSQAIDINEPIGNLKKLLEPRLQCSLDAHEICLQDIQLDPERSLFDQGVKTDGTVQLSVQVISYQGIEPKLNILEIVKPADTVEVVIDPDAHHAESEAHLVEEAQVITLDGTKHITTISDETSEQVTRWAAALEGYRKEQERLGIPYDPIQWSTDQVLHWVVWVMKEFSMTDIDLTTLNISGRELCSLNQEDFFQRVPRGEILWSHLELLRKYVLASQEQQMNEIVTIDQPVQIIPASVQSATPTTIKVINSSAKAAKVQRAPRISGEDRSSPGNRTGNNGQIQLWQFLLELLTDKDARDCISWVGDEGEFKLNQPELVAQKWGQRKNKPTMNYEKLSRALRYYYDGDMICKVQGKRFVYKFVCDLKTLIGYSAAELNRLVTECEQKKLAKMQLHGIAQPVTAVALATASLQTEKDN
The procedure, abridged: as §1

Assay [3] has as its target T3, ERG (Homo sapiens, UniProt P11308 1-479).
T3 sequence: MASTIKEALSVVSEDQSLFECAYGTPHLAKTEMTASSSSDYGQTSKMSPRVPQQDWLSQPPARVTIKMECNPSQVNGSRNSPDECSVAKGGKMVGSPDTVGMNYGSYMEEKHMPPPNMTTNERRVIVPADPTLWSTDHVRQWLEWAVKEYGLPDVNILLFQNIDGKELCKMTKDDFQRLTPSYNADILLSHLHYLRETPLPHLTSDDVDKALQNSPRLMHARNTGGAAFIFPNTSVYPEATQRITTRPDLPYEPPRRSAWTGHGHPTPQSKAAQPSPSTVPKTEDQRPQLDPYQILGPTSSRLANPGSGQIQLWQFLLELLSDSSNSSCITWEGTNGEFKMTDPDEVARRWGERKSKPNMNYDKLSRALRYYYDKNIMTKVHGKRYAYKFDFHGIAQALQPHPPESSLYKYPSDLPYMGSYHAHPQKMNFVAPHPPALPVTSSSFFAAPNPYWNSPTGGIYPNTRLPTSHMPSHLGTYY
Summed up: as §1

The target of assay [4] is ELF1 (Homo sapiens, UniProt P32519 1-619). The procedure, abridged:
as §1

Assay [5] concerns the target T4, EHF (Homo sapiens, UniProt Q9NZC4 1-300).
T4 sequence: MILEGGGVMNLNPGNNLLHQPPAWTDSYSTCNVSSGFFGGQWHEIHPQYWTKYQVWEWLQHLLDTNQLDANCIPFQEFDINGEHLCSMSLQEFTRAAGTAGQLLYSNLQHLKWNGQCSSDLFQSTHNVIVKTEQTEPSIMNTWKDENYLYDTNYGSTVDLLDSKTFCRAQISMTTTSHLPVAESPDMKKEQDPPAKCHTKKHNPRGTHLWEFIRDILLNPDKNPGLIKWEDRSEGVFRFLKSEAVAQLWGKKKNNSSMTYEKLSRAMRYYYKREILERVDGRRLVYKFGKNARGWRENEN
Summed up:
as §1

Assay [6] concerns the target SPI1 (Homo sapiens, UniProt P17947 1-270). The procedure, abridged:
as §1

The target in assay [7] is T5, ELK3 (Homo sapiens, UniProt P41970 1-407).
T5 sequence: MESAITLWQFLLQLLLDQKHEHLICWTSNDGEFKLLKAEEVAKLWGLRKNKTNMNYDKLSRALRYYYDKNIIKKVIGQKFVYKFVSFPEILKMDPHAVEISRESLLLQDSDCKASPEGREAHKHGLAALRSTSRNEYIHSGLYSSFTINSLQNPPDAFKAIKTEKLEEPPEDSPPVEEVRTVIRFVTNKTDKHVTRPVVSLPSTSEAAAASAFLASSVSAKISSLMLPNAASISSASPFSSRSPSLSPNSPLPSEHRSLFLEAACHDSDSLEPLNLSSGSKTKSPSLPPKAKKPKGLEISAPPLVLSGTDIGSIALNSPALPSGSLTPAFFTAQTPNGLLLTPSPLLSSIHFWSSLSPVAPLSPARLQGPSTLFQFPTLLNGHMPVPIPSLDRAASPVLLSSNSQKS
The procedure, abridged: as §1

The target of assay [8] is ETV5 (Homo sapiens, UniProt P41161 1-510). The procedure, abridged:
as §1

For assay [9], the target named is T6, SPIC (Homo sapiens, UniProt Q8N5J4 1-248).
T6 sequence: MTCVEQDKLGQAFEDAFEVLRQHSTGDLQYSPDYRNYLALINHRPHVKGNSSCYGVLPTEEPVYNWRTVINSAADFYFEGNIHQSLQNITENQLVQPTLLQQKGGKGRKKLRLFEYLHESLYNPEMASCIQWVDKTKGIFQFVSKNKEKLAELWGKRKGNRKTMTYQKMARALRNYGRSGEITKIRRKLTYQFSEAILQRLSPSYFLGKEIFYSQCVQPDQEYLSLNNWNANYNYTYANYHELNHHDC
The procedure, abridged:
as §1

Assay [10] deals with T7, ETS2 (Homo sapiens, UniProt P15036 1-469).
T7 sequence: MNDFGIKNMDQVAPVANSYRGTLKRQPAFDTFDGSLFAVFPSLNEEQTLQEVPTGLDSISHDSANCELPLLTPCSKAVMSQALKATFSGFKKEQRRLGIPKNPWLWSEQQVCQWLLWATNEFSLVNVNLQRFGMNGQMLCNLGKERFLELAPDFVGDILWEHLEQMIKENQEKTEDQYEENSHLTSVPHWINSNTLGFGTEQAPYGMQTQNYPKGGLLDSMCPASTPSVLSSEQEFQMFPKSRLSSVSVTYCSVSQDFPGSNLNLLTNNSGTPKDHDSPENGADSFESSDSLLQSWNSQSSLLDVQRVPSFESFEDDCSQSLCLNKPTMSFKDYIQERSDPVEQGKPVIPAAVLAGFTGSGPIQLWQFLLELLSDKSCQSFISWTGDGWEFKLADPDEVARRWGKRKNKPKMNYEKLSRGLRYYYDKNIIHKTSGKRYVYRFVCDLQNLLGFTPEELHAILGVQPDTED
The procedure, abridged: as §1

Assay [11] has as its target T8, ELF5 (Homo sapiens, UniProt Q9UKW6-2 1-255).
T8 sequence: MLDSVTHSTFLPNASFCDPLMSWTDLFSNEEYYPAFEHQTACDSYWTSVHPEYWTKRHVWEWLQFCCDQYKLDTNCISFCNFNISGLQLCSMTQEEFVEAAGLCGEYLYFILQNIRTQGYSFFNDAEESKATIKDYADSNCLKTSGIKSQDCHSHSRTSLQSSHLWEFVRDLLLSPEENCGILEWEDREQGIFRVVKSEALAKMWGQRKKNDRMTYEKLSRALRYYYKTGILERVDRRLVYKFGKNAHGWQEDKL
The procedure, abridged: as §1

Assay [12] addresses T9, ETV3 (Homo sapiens, UniProt P41162-2 1-143).
T9 sequence: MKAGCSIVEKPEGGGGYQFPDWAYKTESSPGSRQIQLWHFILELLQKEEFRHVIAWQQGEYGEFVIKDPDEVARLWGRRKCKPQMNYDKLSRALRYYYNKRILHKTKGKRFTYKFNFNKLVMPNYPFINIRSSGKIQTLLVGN
Summed up:
as §1

The target in assay [13] is ETV6 (Homo sapiens, UniProt P41212 1-452). Summed up: as §1
Assay [14] has as its target SPIB (Homo sapiens, UniProt Q01892 1-262). Summed up: as §1
Assay [15] has as its target ELF4 (Homo sapiens, UniProt Q99607 1-663). Summed up:
as §1

Assay [16] addresses T10, ERF (Homo sapiens, UniProt P50548 1-548).
T10 sequence: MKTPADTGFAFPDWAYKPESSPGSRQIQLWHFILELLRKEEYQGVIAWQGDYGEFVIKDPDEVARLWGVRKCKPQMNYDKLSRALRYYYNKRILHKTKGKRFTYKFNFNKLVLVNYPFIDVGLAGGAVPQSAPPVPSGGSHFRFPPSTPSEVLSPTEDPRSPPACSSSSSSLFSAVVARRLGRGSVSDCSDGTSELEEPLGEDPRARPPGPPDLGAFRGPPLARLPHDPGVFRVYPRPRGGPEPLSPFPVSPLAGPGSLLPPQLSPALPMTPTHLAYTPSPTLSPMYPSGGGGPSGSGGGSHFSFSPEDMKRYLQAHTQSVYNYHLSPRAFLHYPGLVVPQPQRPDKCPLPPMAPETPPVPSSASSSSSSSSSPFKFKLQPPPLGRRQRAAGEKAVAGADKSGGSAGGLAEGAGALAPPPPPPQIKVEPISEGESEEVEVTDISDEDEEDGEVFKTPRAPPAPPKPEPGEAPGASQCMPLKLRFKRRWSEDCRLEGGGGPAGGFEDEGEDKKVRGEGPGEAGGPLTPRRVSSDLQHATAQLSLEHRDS
The procedure, abridged:
as §1

Chain of ETV5 (P41161 whole entry): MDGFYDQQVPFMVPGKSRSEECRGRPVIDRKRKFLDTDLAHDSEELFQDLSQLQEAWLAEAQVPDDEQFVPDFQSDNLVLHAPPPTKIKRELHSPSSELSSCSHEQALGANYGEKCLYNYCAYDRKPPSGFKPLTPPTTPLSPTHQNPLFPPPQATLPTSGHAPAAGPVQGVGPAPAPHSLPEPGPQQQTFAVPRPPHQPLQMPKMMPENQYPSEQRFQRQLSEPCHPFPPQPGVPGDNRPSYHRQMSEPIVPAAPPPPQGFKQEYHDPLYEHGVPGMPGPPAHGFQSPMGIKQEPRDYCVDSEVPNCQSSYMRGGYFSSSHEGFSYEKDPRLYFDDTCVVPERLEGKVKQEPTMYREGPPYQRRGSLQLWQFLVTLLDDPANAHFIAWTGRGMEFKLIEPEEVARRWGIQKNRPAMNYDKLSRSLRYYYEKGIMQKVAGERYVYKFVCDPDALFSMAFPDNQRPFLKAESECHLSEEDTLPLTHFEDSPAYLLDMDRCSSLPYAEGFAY
Chain of ELF1 (P32519 whole entry): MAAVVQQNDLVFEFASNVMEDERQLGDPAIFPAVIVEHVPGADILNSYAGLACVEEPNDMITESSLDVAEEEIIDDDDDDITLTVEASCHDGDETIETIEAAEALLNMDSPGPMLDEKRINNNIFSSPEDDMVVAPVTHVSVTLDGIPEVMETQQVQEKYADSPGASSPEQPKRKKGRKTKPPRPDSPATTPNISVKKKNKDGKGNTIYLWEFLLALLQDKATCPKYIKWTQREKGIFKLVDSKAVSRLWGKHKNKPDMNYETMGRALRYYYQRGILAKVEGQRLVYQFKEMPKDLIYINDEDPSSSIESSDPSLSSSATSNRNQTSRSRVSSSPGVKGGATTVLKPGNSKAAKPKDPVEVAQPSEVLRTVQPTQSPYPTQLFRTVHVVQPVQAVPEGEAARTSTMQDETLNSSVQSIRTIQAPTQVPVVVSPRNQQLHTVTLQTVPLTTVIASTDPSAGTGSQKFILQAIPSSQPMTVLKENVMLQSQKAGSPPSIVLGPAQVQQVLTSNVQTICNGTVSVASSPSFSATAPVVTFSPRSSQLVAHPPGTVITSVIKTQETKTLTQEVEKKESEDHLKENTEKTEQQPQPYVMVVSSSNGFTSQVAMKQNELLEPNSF
Chain of ETV6 (P41212 whole entry): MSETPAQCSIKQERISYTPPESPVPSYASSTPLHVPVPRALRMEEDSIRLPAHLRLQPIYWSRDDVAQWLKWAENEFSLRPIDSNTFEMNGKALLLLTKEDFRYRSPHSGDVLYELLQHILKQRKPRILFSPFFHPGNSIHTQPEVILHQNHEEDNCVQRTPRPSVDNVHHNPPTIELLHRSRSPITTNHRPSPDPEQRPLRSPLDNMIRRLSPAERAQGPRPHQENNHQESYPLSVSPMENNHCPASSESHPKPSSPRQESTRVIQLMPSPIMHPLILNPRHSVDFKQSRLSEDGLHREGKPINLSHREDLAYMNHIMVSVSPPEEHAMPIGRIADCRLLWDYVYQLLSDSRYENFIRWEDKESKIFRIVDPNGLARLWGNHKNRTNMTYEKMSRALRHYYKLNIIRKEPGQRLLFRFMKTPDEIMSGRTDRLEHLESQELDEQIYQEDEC
Chain of SPIB (Q01892 whole entry): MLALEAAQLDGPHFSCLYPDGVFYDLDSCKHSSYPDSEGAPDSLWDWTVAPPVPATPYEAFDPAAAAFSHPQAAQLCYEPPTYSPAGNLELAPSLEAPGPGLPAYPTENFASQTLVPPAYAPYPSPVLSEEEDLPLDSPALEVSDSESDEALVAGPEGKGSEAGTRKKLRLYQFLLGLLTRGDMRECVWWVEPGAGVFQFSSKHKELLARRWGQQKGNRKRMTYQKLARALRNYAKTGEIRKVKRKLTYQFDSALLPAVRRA
Chain of ELF4 (Q99607 whole entry): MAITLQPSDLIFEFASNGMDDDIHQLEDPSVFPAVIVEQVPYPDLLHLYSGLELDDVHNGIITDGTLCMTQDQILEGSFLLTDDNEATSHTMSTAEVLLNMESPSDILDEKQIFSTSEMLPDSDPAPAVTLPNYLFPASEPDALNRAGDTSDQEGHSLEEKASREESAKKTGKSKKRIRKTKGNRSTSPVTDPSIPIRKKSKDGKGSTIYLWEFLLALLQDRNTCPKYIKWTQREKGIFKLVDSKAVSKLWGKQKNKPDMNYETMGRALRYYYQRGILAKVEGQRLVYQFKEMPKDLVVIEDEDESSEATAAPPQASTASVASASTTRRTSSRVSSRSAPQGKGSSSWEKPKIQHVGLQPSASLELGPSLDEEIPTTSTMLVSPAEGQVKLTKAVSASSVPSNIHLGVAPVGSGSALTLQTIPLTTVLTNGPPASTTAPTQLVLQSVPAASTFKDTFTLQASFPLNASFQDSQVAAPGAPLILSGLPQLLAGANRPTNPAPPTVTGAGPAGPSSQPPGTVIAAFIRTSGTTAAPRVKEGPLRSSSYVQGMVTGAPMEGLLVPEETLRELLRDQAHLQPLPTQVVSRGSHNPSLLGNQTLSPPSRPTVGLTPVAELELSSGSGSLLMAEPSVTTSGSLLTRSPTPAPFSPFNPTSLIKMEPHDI

Regarding GGTTAT, the binding signal in assay [1] is 1.07 fold enrichment (6-mer frequency, TF over GST control); in assay [2], 1.03 fold enrichment (6-mer frequency, TF over GST control); in assay [3], 1.04 fold enrichment (6-mer frequency, TF over GST control); in assay [4] it was 1.01 fold enrichment (6-mer frequency, TF over GST control); in [5], 1.03 fold enrichment (6-mer frequency, TF over GST control); in assay [6] it was 1 fold enrichment (6-mer frequency, TF over GST control). The binding signal was 1.07 fold enrichment (6-mer frequency, TF over GST control) in assay [7]; 1.09 fold enrichment (6-mer frequency, TF over GST control) in assay [8]; 1.05 fold enrichment (6-mer frequency, TF over GST control) in assay [9]; 1.04 fold enrichment (6-mer frequency, TF over GST control) in assay [10]; 1.1 fold enrichment (6-mer frequency, TF over GST control) in assay [11]; 1.05 fold enrichment (6-mer frequency, TF over GST control) in assay [12]. For the same sequence, the binding signal in assay [13] is 1.03 fold enrichment (6-mer frequency, TF over GST control).
On to ACATAG, for which the binding signal in assay [1] was 1.12 fold enrichment (6-mer frequency, TF over GST control); in [2], 1.03 fold enrichment (6-mer frequency, TF over GST control); in assay [4], 1.07 fold enrichment (6-mer frequency, TF over GST control); in [5], 1.07 fold enrichment (6-mer frequency, TF over GST control); in assay [14], 1.01 fold enrichment (6-mer frequency, TF over GST control); in assay [7], 1.07 fold enrichment (6-mer frequency, TF over GST control). The binding signal in assay [8] was 1.08 fold enrichment (6-mer frequency, TF over GST control); in assay [9], 1.02 fold enrichment (6-mer frequency, TF over GST control); in assay [15], 1.04 fold enrichment (6-mer frequency, TF over GST control); in assay [16], 1.11 fold enrichment (6-mer frequency, TF over GST control); in [10], 1.05 fold enrichment (6-mer frequency, TF over GST control); in assay [11] it was 1.02 fold enrichment (6-mer frequency, TF over GST control). Further, in assay [13], the binding signal was 1.07 fold enrichment (6-mer frequency, TF over GST control).
On to TGGGTA, for which the binding signal in assay [1] is 1.04 fold enrichment (6-mer frequency, TF over GST control); in assay [2] it was 1.05 fold enrichment (6-mer frequency, TF over GST control); in assay [5], 1.01 fold enrichment (6-mer frequency, TF over GST control); in assay [7] it was 1.12 fold enrichment (6-mer frequency, TF over GST control); in assay [8], 1.02 fold enrichment (6-mer frequency, TF over GST control); in assay [9], 1.03 fold enrichment (6-mer frequency, TF over GST control). Also, in [16], the binding signal was 1.14 fold enrichment (6-mer frequency, TF over GST control).
On to TTGGCG, for which the binding signal in [1] was 1.07 fold enrichment (6-mer frequency, TF over GST control); in assay [2], 1.02 fold enrichment (6-mer frequency, TF over GST control); in [6], 1.05 fold enrichment (6-mer frequency, TF over GST control); in [14], 1.13 fold enrichment (6-mer frequency, TF over GST control); in assay [8] it was 1.02 fold enrichment (6-mer frequency, TF over GST control); in [9] it was 1.09 fold enrichment (6-mer frequency, TF over GST control). In addition, the binding signal in [16] is 1.01 fold enrichment (6-mer frequency, TF over GST control).
